Here are results for 13 compounds from PubChem BioAssay AID1508601 (ICCB-Longwood Screening Facility, Harvard Medical School, 2020).

A short description of experiment [1]: p53 stabilisation in HPV-positive human cells, imaging, p53-positive nuclei imaging, 24 h, 48 h (AID 1508601). Particulars: 24/48 h.
Experiment [2] deals with Cellular tumor antigen p53 (Homo sapiens) (UniProt P04637). The experiment is described as above. As to conditions: 24/48 h, stronger effect = higher value.
The mark [3] stands for this setting: measured here: cell number at 24 h, Library stock concentration: 3.33 mM.
The mark [4] stands for this setting: measured here: cell number at 48 h, Library stock concentration: 3.33 mM.
The mark [5] stands for this setting: Library stock concentration: 3.33 mM.
[6] abbreviates: measured here: p53 positive nuclei at 24 h, Library stock concentration: 3.33 mM.
[7] abbreviates: measured here: cell number at 24 h, concentration not given here.
[8] abbreviates: measured here: cell number at 48 h, concentration not given here.
[9] abbreviates: measured here: p53 positive nuclei at 24 h, concentration not given here.
Setting [10] is: measured here: cell number at 24 h, Library stock concentration: 46 uM.
The mark [11] stands for this setting: measured here: cell number at 24 h, Library stock concentration: 278 uM.
Where [12] appears, read: measured here: cell number at 24 h, Library stock concentration: 1.67 mM.
[13] abbreviates: measured here: cell number at 24 h, Library stock concentration: 10 mM.
Setting [14] is: measured here: cell number at 48 h, Library stock concentration: 46 uM.
Where [15] appears, read: measured here: cell number at 48 h, Library stock concentration: 278 uM.
Where [16] appears, read: measured here: cell number at 48 h, Library stock concentration: 1.67 mM.
The mark [17] stands for this setting: measured here: cell number at 48 h, Library stock concentration: 10 mM.
The mark [18] stands for this setting: Library stock concentration: 46 uM.
The mark [19] stands for this setting: Library stock concentration: 278 uM.
Where [20] appears, read: Library stock concentration: 1.67 mM.
Where [21] appears, read: Library stock concentration: 10 mM.
Setting [22] is: measured here: p53 positive nuclei at 24 h, Library stock concentration: 46 uM.
[23] abbreviates: measured here: p53 positive nuclei at 24 h, Library stock concentration: 278 uM.
The mark [24] stands for this setting: measured here: p53 positive nuclei at 24 h, Library stock concentration: 1.67 mM.
[25] abbreviates: measured here: p53 positive nuclei at 24 h, Library stock concentration: 10 mM.
[26] abbreviates: measured here: cell number at 24 h, Library stock concentration: 80 uM.
The mark [27] stands for this setting: measured here: cell number at 24 h, Library stock concentration: 400 uM.
Where [28] appears, read: measured here: cell number at 24 h, Library stock concentration: 2 mM.
[29] abbreviates: measured here: cell number at 48 h, Library stock concentration: 80 uM.
The mark [30] stands for this setting: measured here: cell number at 48 h, Library stock concentration: 400 uM.
The mark [31] stands for this setting: measured here: cell number at 48 h, Library stock concentration: 2 mM.
Setting [32] is: Library stock concentration: 80 uM.
The mark [33] stands for this setting: Library stock concentration: 400 uM.
[34] abbreviates: Library stock concentration: 2 mM.
Setting [35] is: measured here: p53 positive nuclei at 24 h, Library stock concentration: 80 uM.
Where [36] appears, read: measured here: p53 positive nuclei at 24 h, Library stock concentration: 400 uM.
Setting [37] is: measured here: p53 positive nuclei at 24 h, Library stock concentration: 2 mM.

Out of some 5,700 compounds screened, about 85 (1%) were called active. Cut-off read from the data, not from the text of the source: active = p53-positive nuclei above about 36% (passing the limit was not always enough); inactive = the rest. For the sample, actives were picked, then their nearest neighbours and some compounds at random.

Cellular tumor antigen p53 (Homo sapiens), sequence (P04637 whole entry, looked up): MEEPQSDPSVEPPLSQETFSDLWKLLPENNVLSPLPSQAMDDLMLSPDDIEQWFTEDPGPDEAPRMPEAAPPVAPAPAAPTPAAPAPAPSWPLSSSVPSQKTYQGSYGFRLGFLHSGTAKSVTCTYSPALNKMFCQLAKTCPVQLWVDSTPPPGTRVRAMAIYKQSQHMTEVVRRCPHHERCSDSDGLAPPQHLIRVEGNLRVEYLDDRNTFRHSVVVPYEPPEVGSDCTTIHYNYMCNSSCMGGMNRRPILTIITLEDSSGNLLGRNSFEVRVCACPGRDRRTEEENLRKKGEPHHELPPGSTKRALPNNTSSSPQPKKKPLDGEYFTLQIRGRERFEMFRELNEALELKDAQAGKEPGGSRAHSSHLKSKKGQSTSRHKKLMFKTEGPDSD

Take `O=C(O)c1ccc(C=C2SC(=S)N(c3cccc(C(F)(F)F)c3)C2=O)cc1`: the nuclei count, normalised in experiment [1] (setting [3]) turned out to be 76.4%; in experiment [1] (setting [4]), 78.4%. Further, the p53-positive nuclei, normalised in experiment [2] (setting [5]) was -0.0579% (inactive); in experiment [2] (setting [6]), -0.316%.
Regarding `C/C=C/C(=O)O[C@H](COCCCCCCCCCCCCCCCC)COP(=O)([O-])OCC[N+](C)(C)C`, the nuclei count, normalised in experiment [1] (setting [7]) came out at 91.3%; in experiment [1] (setting [8]), 103%. Further, the p53-positive nuclei, normalised in experiment [2] (concentration not given here) is -0.0567% (inactive); in experiment [2] (setting [9]), 0.0947%.
The matching figures for `CCCCCCCCCCCCCCCCCC(=O)OCC`: 111%, 110%, -0.0271% (inactive) and -0.00774%.
With `N=c1ccn2c(n1)OC1C(O)C(CO)OC12` (stereo unspecified), the figures for the nuclei count, normalised in experiment [1] (setting [3]) and in experiment [1] (setting [4]) were 61.4% and 51.8%, respectively. For the same compound, the p53-positive nuclei, normalised in experiment [2] (setting [5]) was 0.1% (inactive); in experiment [2] (setting [6]) it was -0.25%.
Turning to `Nc1cccc(OCc2ccccc2)c1`, the nuclei count, normalised in experiment [1] (setting [10]) stood at 111%; in experiment [1] (setting [11]) it was 109%; in experiment [1] (setting [12]) it was 109%; in experiment [1] (setting [13]), 99%; in experiment [1] (setting [14]), 106%; in experiment [1] (setting [15]) it was 111%. The nuclei count, normalised in experiment [1] (setting [16]) is 109%; in experiment [1] (setting [17]), 103%. The p53-positive nuclei, normalised in experiment [2] (setting [18]) is -0.0623% (inactive); in experiment [2] (setting [19]), -0.108% (inactive); in experiment [2] (setting [20]), 0.151% (inactive); in experiment [2] (setting [21]), 0.0982% (inactive); in experiment [2] (setting [22]), -0.0998%; in experiment [2] (setting [23]), -0.155%. Further, the results for the p53-positive nuclei, normalised in experiment [2] (setting [24]) and in experiment [2] (setting [25]) were 0.0148% and -0.152%, respectively.
For the compound `CN1CC[C@H](c2c(O)cc(O)c3c(=O)cc(-c4ccccc4Cl)oc23)C(O)C1` (stereo partly specified), the nuclei count, normalised was determined as 104% in experiment [1] (setting [26]); 38.3% in experiment [1] (setting [27]); 28.8% in experiment [1] (setting [28]); 19.7% in experiment [1] (setting [3]); 27.3% in experiment [1] (setting [13]); 113% in experiment [1] (setting [29]). Besides, the nuclei count, normalised was found to be 25.6% in experiment [1] (setting [30]), 21.8% in experiment [1] (setting [31]), 16% in experiment [1] (setting [4]) and 20.2% in experiment [1] (setting [17]). Besides, the p53-positive nuclei, normalised in experiment [2] (setting [32]) is 0.113% (inactive); in experiment [2] (setting [33]), 48.4% (inactive); in experiment [2] (setting [34]) it was 4.92% (inactive); in experiment [2] (setting [5]), 8.28% (inactive); in experiment [2] (setting [21]), 4.03% (inactive); in experiment [2] (setting [35]), -0.107%. The p53-positive nuclei, normalised in experiment [2] (setting [36]) worked out at 2.03%; in experiment [2] (setting [37]) it was 0.196%; in experiment [2] (setting [6]), 0.472%; in experiment [2] (setting [25]) it was 0.419%.
Consider `CN1CCC(c2c(O)cc(O)c3c(=O)cc(-c4ccccc4Cl)oc23)C1CO` (stereo unspecified), for which the nuclei count, normalised is 103% in experiment [1] (setting [26]); 85.7% in experiment [1] (setting [27]); 35.8% in experiment [1] (setting [28]); 33.3% in experiment [1] (setting [3]); 24.1% in experiment [1] (setting [13]); 106% in experiment [1] (setting [29]). In addition, the nuclei count, normalised in experiment [1] (setting [30]) was found to be 84.1%; in experiment [1] (setting [31]), 23.2%; in experiment [1] (setting [4]) it was 26.2%; in experiment [1] (setting [17]), 17.3%. The p53-positive nuclei, normalised was 0.295% (inactive) in experiment [2] (setting [32]); 16% (inactive) in experiment [2] (setting [33]); 66% (active) in experiment [2] (setting [34]); 49.6% (inactive) in experiment [2] (setting [5]); 30.8% (inactive) in experiment [2] (setting [21]); 0.32% in experiment [2] (setting [35]). The p53-positive nuclei, normalised in experiment [2] (setting [36]) was 6.89%; in experiment [2] (setting [37]) it was 3.25%; in experiment [2] (setting [6]) it was 3.39%; in experiment [2] (setting [25]), 6.32%.
`CN1CCC(c2c(O)cc(O)c3c(=O)cc(-c4ccccc4Cl)oc23)C(O)C1` (stereo unspecified): the nuclei count, normalised in experiment [1] (setting [26]) came to 79.6%; in experiment [1] (setting [27]), 49.2%; in experiment [1] (setting [28]), 29.8%; in experiment [1] (setting [13]), 27.6%; in experiment [1] (setting [29]), 57.1%; in experiment [1] (setting [30]), 29.5%. Also, the results for the nuclei count, normalised in experiment [1] (setting [31]) and in experiment [1] (setting [17]) were 16% and 17.8%, respectively. For the same compound, the p53-positive nuclei, normalised in experiment [2] (setting [32]) was 5.98% (inactive); in experiment [2] (setting [33]), 41.3% (inactive); in experiment [2] (setting [34]), 13.9% (inactive); in experiment [2] (setting [21]), 7.27% (inactive); in experiment [2] (setting [35]) it was 1.3%; in experiment [2] (setting [36]), 7.22%. For the same compound, the figures for the p53-positive nuclei, normalised in experiment [2] (setting [37]) and in experiment [2] (setting [25]) were 0.675% and 0.446%, respectively.
Turning to `CCCCC[C@H](O)/C=C/[C@@H]1[C@@H](C/C=C\CCCC(=O)NCC)[C@@H](O)C[C@H]1O`, the nuclei count, normalised amounted to 106% in experiment [1] (setting [7]) and 102% in experiment [1] (setting [8]). The p53-positive nuclei, normalised in experiment [2] (concentration not given here) was 0.015% (inactive); in experiment [2] (setting [9]), -0.0692%.
For `O=C(/C=C/c1cccc(C(=O)NO)c1)NO` the same measures were 114%, 107%, 0.114% (inactive) and 0.124%.
The matching figures for `O=S(=O)(NO)c1ccccc1`: 71.3%, 77%, 0.0111% (inactive) and -0.0732%.
Consider `O=C(C=Cc1cccc(S(=O)(=O)Nc2ccccc2)c1)NO`, for which the nuclei count, normalised turned out to be 108% in experiment [1] (setting [26]); 107% in experiment [1] (setting [27]); 94.6% in experiment [1] (setting [28]); 58% in experiment [1] (setting [3]); 52.5% in experiment [1] (setting [13]); 101% in experiment [1] (setting [29]). Further, the nuclei count, normalised in experiment [1] (setting [30]) stood at 95.8%; in experiment [1] (setting [31]) it was 77.3%; in experiment [1] (setting [4]) it was 40.2%; in experiment [1] (setting [17]), 30.4%. The p53-positive nuclei, normalised in experiment [2] (setting [32]) is 3.46% (inactive); in experiment [2] (setting [33]) it was 0.535% (inactive); in experiment [2] (setting [34]), 5.33% (inactive); in experiment [2] (setting [5]), 46% (active); in experiment [2] (setting [21]) it was 76% (active); in experiment [2] (setting [35]), 0.856%. Besides, the p53-positive nuclei, normalised worked out at 1.2% in experiment [2] (setting [36]), 10.1% in experiment [2] (setting [37]), 51% in experiment [2] (setting [6]) and 64.7% in experiment [2] (setting [25]).
With `CCCCCCCCc1cccc(NC(=O)C(N)COP(=O)(O)O)c1` (stereo unspecified), the nuclei count, normalised in experiment [1] (setting [10]) was determined as 114%; in experiment [1] (setting [11]), 118%; in experiment [1] (setting [12]) it was 113%; in experiment [1] (setting [13]) it was 108%; in experiment [1] (setting [14]), 110%; in experiment [1] (setting [15]), 108%. Moreover, the figures for the nuclei count, normalised in experiment [1] (setting [16]) and in experiment [1] (setting [17]) were 107% and 101%, respectively. The p53-positive nuclei, normalised was -0.108% (inactive) in experiment [2] (setting [18]); 0.0439% (inactive) in experiment [2] (setting [19]); -0.101% (inactive) in experiment [2] (setting [20]); -0.166% (inactive) in experiment [2] (setting [21]); 0.0125% in experiment [2] (setting [22]); -0.0546% in experiment [2] (setting [23]). In addition, the p53-positive nuclei, normalised was -0.0401% in experiment [2] (setting [24]) and -0.218% in experiment [2] (setting [25]).
